Experimental data reported in PubChem BioAssay (NCI).
Compounds without any hit were thinned out: in the full panel of roughly 83,000, 20% have a hit.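 Percent growth is the endpoint: 0 to 100 indicates growth inhibition (40 means 60% inhibition), 0 means no net growth, and negative values indicate cell death.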 Unmarked numbers belong to inactive results. Calls of active or inactive are those of the source. The calls were made as follows: active = growth percent below 10; inactive = the rest.

Assays:
Assay in all cases: NCI-60 one-dose screen, 48 h (100 = growth as untreated, 0 = no growth, -100 = all killed)
Conditions in all cases: 10 µM unless noted
SR leukemia = test system: SR leukemia
RPMI-8226 leukemia = test system: RPMI-8226 leukemia
OVCAR-8 ovarian = test system: OVCAR-8 ovarian
OVCAR-5 ovarian = test system: OVCAR-5 ovarian
OVCAR-4 ovarian = test system: OVCAR-4 ovarian
SK-OV-3 ovarian = test system: SK-OV-3 ovarian
IGROV1 ovarian = test system: IGROV1 ovarian
OVCAR-3 ovarian = test system: OVCAR-3 ovarian
HS 578T breast = test system: HS 578T breast
NCI/ADR-RES ovarian = test system: NCI/ADR-RES ovarian
T-47D breast = test system: T-47D breast
BT-549 breast = test system: BT-549 breast
MDA-MB-435 melanoma = test system: MDA-MB-435 melanoma
SW-620 colon = test system: SW-620 colon
MCF7 breast = test system: MCF7 breast
HCT-116 colon = test system: HCT-116 colon
HCC-2998 colon = test system: HCC-2998 colon
KM12 colon = test system: KM12 colon

Compound | growth (SR leukemia) | growth (RPMI-8226 leukemia) | growth (OVCAR-8 ovarian) | growth (OVCAR-5 ovarian) | growth (OVCAR-4 ovarian) | growth (SK-OV-3 ovarian) | growth (IGROV1 ovarian) | growth (OVCAR-3 ovarian) | growth (HS 578T breast) | growth (NCI/ADR-RES ovarian) | growth (T-47D breast) | growth (BT-549 breast) | growth (MDA-MB-435 melanoma) | growth (SW-620 colon) | growth (MCF7 breast) | growth (HCT-116 colon) | growth (HCC-2998 colon) | growth (KM12 colon)
O=[N+]([O-])CC(c1ccccc1F)c1c[nH]c2ccccc12 (stereo unspecified) | 30.2% | 76% | 78% | 96% | 97.3% | 119% | 68.6% | 77.9% | 77.2% | 48.2% | 59.4% | 73.8% | 3.66% (active) | 39% | 54.3% | 65.2% | 80.6% | 59.5%
O=C1Nc2cc(-c3cccc(O)c3)ccc2/C1=C/c1ccc[nH]1 | 4.14% (active) | -15% (active) | 26.6% | 19.4% | 25.4% | 3.46% (active) | 8.78% (active) | -1.19% (active) | -4.18% (active) | 23.8% | -0.905% (active) | 0.113% (active) | 5.05% (active) | 18.9% | 10.5% | 11.6% | 14.8% | 0.211% (active)
C=C(C)[C@@H]1CC[C@]2(C(=O)N[C@@H](Cc3ccccc3)C(=O)OC)CC[C@]3(C)[C@H](CC[C@@H]4[C@@]5(C)CCC(=O)C(C)(C)[C@@H]5CC[C@]43C)[C@@H]12 | 85.3% | 85.2% | 100% | 97.9% | 73.5% | 98.8% | 88.7% | 72.7% | 96.4% | 99.1% | 64.8% | 105% | 90.6% | 95.4% | 84.6% | 68.4% | 98.2% | 75.2%
CC1(C)CC(=O)C2=C(C1)N(c1ccc(F)cc1F)C(N)=C(C#N)C2c1cc(Br)ccc1F (stereo unspecified) | 31% | 80.6% | 86.7% | 107% | 83.1% | 131% | 94.3% | 99.7% | 105% | 85.7% | 110% | 106% | 101% | 89.6% | 95% | 80.9% | 107% | 88.7%
CCSCC1CC(O)(c2ccccc2)CC(c2ccc(F)cc2)O1 (stereo unspecified) | -22% (active) | 8.79% (active) | 21.3% | 86.6% | 24.5% | 25.9% | 48.5% | -13% (active) | -14.8% (active) | 24.6% | -4.7% (active) | -0.126% (active) | 5.06% (active) | 8.68% (active) | -11.3% (active) | 1.4% (active) | 69.3% | -47.2% (active)
COc1cc(/C=C/c2cc(O)c(C(C)=O)c(O)c2)cc2c1O[C@]1(C)CC[C@@H](O)C(C)(C)[C@H]1C2 | 29.9% | -7.38% (active) | 67.7% | 89.8% | 90.8% | 66.1% | 60.3% | 61.4% | 25.4% | 74.2% | 49% | 22.1% | 73% | 69.3% | 45.3% | 45.2% | 75.1% | 53.9%
COc1cc2c(c(OC)c1OC)CCC(c1cccc(NC(=O)c3cccc(Br)c3)c1)O2 (stereo unspecified) | 84.2% | 78.2% | 93.6% | 98.5% | 83.5% | 84% | 85% | 97.3% | 84.1% | 91.8% | 72.5% | 103% | 87.4% | 93.2% | 89% | 72.2% | 99.7% | 95.2%
Nc1n[nH]c2cccc(C#Cc3cccc(C(=O)Nc4cc(CN5CCOCC5)cc(C(F)(F)F)c4)c3)c12 | 35.6% | 12.9% | 28.9% | 34.3% | 33.1% | 82.9% | 7.98% (active) | 46.7% | 10.2% | 42.1% | 37.1% | 57.9% | 23.4% | 30.9% | 44.2% | 14.1% | 45% | 13.1%
COc1cc2oc(-c3cccc(C(=O)Nc4ccc(Br)cc4)c3)cc(=O)c2c(OC)c1OC | 18.4% | 8.6% (active) | 40.5% | 61% | 57.6% | 69.4% | 52.3% | 76% | 65.2% | 45.7% | 36% | 45.8% | 65.6% | 94.6% | 78.1% | 45.6% | 81.9% | 46.6%
c1ccc2c(-c3nccs3)c[nH]c2c1 | 86% | 104% | 106% | 97.3% | 110% | 99.7% | 101% | 103% | 98.3% | 103% | 96.3% | 86.6% | 101% | 99.1% | 79.8% | 95.7% | 107% | 96.3%
Cc1ccc(/C=C(/C#N)n2nnc3cccc(F)c32)cc1 | 9.82% (active) | -4.51% (active) | 8.47% (active) | 0.132% (active) | 23% | 27.8% | 17.6% | -53.2% (active) | -14.8% (active) | -33.1% (active) | 21.9% | 27.1% | -89.5% (active) | 1.87% (active) | 13.5% | 2.07% (active) | -32.1% (active) | -17.6% (active)
COc1cc(/C(C)=C(\c2ccc(Cl)cc2)c2ccc(OCCN3CCCC3)cc2)ccc1F | -25.3% (active) | 14.7% | 69.1% | 74.8% | 51.8% | 108% | 40.4% | 63% | 70.5% | 69.9% | 55.1% | 79.1% | 51.3% | 43.2% | 26.5% | 39.2% | 57.4% | 36.7%
O=S(=O)(NCCNc1nccc(-c2c(-c3cccc(O)c3)nc3occn23)n1)c1ccc(Cl)cc1 | 106% | 105% | 105% | 143% | 126% | 99.8% | 95% | 113% | 108% | 109% | 91.7% | 116% | 45.4% | 125% | 82% | 87.6% | 135% | 91.3%
COc1cc(/C=C\C(=O)O)ccc1OCc1ccccc1 | 97.7% | 90.2% | 93.7% | 110% | 108% | 102% | 103% | 104% | 101% | 101% | 82.1% | 112% | 119% | 105% | 96% | 95.2% | 104% | 104%
O=C1c2ccc3c4c(ccc(c24)C(=O)N1CCCNCc1ccccc1)C(=O)N(CCCNCc1ccccc1)C3=O | -47.2% (active) | -36.7% (active) | -50.7% (active) | -20.6% (active) | -97.2% (active) | -11.4% (active) | -23.4% (active) | -63.4% (active) | -32.3% (active) | -26.5% (active) | -29.9% (active) | -85.2% (active) | -54% (active) | -81.8% (active) | -83.8% (active) | -44.9% (active) | -90.8% (active) | -81.8% (active)
C=C1C(=O)O[C@H]2[C@H]1CC/C(COC(=O)NCCc1c[nH]c3ccc(OC)cc13)=C\CC[C@@]1(C)O[C@@H]21 | 11.6% | -18.4% (active) | 20.4% | 51.8% | -13.1% (active) | 118% | -5.2% (active) | -74.3% (active) | 79.9% | 83.5% | -35.3% (active) | -22.1% (active) | 14.7% | -56.2% (active) | 26.9% | -82.5% (active) | 75.1% | 63.1%
O=C(/C=C/c1ccc[nH]1)c1ccc(-n2ccc(C(F)(F)F)n2)c(F)c1 | 80.3% | -6.08% (active) | 95.6% | 90.9% | 99.2% | 121% | 93.4% | 99.8% | 98% | 93.1% | 70.9% | -2.69% (active) | 99.3% | 103% | 30.9% | 85.6% | 94.2% | 29.6%
